PubChem BioAssay AID686978 (National Center for Advancing Translational Sciences (NCATS), 2013)
In all, about 420,000 compounds went through this assay and about 64,000 (15%) were called active. About 27% were inconclusive and are not listed. A selection follows. Unmarked numbers belong to inactive results. Calls follow the shape of the dose curve; as a rule, active = well fitted inhibition curve with a large enough effect; inconclusive = small, poorly fitted or top-dose-only effect; inactive = flat fitted curve, though single readings scatter.

Test: qHTS for Inhibitors of human tyrosyl-DNA phosphodiesterase 1 (TDP1): qHTS in cells in absence of CPT; also: nearly all actives have a fitted effect of over 55% in size
Conditions: DT40 Tdp1-/- hTDP1 cells, no CPT, ATP luminescence, 48 h; activity change, negative = growth inhibition: at 46.2 µM (top of the series)
How it was run: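 Readout: luminescence from CellTiter-Glo after 30 min in the dark at RT. Cells: DT40 Tdp1-/- with stable hTDP1, 400/well. Exposure: compounds alone, ≥48 hr, 37 °C.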
% is scaled to controls: 0 for no effect and ±100 for the full control effect; potency is read from the fitted curve at half-maximal effect.

Row | SMILES | activity change, negative = growth inhibition | Potency
1 | CC(C)NC(=O)Nc1cccc2c1O[C@H](CN(C)S(=O)(=O)c1cccs1)[C@@H](C)CN([C@H](C)CO)C2=O | -28.3% | 
2 | CCCCNC(=O)CCn1c(=S)[nH]c2cc3c(cc2c1=O)OCO3 | -3.61% | 
3 | CCN(CC)S(=O)(=O)c1ccc(N2CC(C(=O)NCc3cccnc3)CC2=O)cc1 (centres undefined) | -13.1% | 
4 | Cc1ccc(S(=O)(=O)N(Cc2ccc(Cl)cc2)c2ccccc2C(=O)NCc2cccnc2)cc1 |  | 23.1 µM (active)
5 | Cn1c(=O)c2c(ncn2CCc2ccccc2)n(C)c1=O | 7.06% | 
6 | Cc1ccc(CSc2oc(-c3cccs3)nc2S(=O)(=O)c2ccc(C)cc2)cc1 |  | 5.17 µM (active)
7 | O=C(NC1CCCCC1)c1ccc(Cn2c(SCc3ccccc3)nc3cccnc32)cc1 | -28.6% | 
8 | OCC[C@H]1C[C@H](O)[C@@H](O)[C@]2(Cc3ccccc3CO2)O1 | -6.77% | 
9 | Cc1cccc2cc(CN(Cc3cccs3)C(c3nnnn3C3CCCC3)C(C)C)c(=O)[nH]c12 (centres undefined) | -20.3% | 
10 | Cc1ccc(-c2cc(=O)c3ccc(Cl)cc3[nH]2)cc1 | -15.6% | 
11 | O=C1NC(Cc2ccccc2)c2nc3ccc(Br)cc3c(=O)n2-c2cc3ccccc3cc21 (centres undefined) |  | 7.31 µM (active)
12 | CCCNC(=O)N1CCN(C(=O)NCCC)CC1 | 4.59% | 
13 | CCCCC(=O)Nc1ccc2c(c1)OCCO2 | -9.43% | 
14 | COc1ccc(NC(=O)c2cnc(Nc3ccc(C)c(Cl)c3)c3ccccc23)cc1OC | 10.1% | 
15 | Cc1cccc2cc(CN(Cc3nnnn3Cc3ccccc3)C3CCCC3)c(=O)[nH]c12 |  | 12.6 µM (active)
16 | O=C(/C=C/c1ccc(Cl)cc1Cl)NCc1ccco1 | -27.7% | 
17 | Cc1nc(SCC(=O)Nc2ccc(C(=O)O)cc2)n[nH]1 | -3.23% | 
18 | COC(=O)c1sc(NC(=S)NC(=O)c2ccc(C)cc2)nc1C | -26.1% | 
19 | CCC(=O)N(Cc1ccccc1)c1ccccn1 | 1.24% | 
20 | CNc1ccc(-c2nc(-c3ccco3)no2)cc1[N+](=O)[O-] | -19.6% | 

Row | SMILES | activity change, negative = growth inhibition | Potency
21 | CCOc1ccccc1NC(=O)CCN1CCN(S(=O)(=O)c2ccc(OC)cc2)CC1 | -19.4% | 
22 | COc1ccc(C(=O)n2nc(-c3ccc(C)cc3)nc2N)cc1OC |  | 10.3 µM (active)
23 | CCOC(=O)c1ccc(N2C(=O)CC(Sc3nc(O)c(CC)c(=O)[nH]3)C2=O)cc1 (centres undefined) | 3.43% | 
24 | COC(=O)c1sc(NC(=O)c2ccc(OC)cc2OC)nc1C | -21.8% | 
25 | CSc1ccc(S(=O)(=O)NCc2ccc(Cl)cc2)cc1 | -14.2% | 
26 | CC(=O)N1CCN(CCN=CC2=C(O)CC(C)(C)CC2=O)CC1 | -2.47% | 
27 | Cc1ccc(NC(=O)COC(=O)C2CC2)cc1S(=O)(=O)N1CCOCC1 | 0.794% | 
28 | Clc1cccc(Cl)c1Cn1nnc(-c2cccs2)n1 | -4.91% | 
29 | O=C(COc1ccc(Cl)cc1)NCCSc1ccccc1 | -24.2% | 
30 | COc1ccc(-c2ccc3[nH]c4c(c3c2)CCN2C[C@H]3[C@H](C)ON(C)[C@H]3C[C@@H]42)cc1 |  | 20.6 µM (active)
31 | CC(C)c1nnc(NC(=O)C2CC(=O)N(CCc3ccc(F)cc3)C2)s1 (centres undefined) | -1.1% | 
32 | NC(=O)CC(NC(=O)Cc1cccc2ccccc12)c1ccc(NCc2cc(F)ccc2F)c([N+](=O)[O-])c1 (centres undefined) |  | 29.1 µM (active)
33 | O=[N+]([O-])c1ccc(F)cc1Oc1nc(-c2cccnc2)nc2ccccc12 |  | 18.4 µM (active)
34 | Cc1c(-c2ccccc2)n[nH]c1C(=O)N=Nc1c(O)[nH]c2ccccc12 |  | 23.1 µM (active)
35 | COCc1ccc(CN2CCC(Oc3ccc(C(=O)NCc4ccccn4)cc3)CC2)o1 | -22.1% | 
36 | O=C(O)CCC(=O)NCc1ccc2[nH]c3c(c2c1)CCCC3 | -2.01% | 
37 | O=C(Nc1ccc2c(c1)C(=O)OC2)Nc1cccc2ccccc12 | -3.83% | 
38 | CN(Cc1ccc(F)cc1)C(=O)COc1ccc2ccccc2c1 | -15.6% | 
39 | O=C(O)C1CCN(c2ccc([N+](=O)[O-])cc2[N+](=O)[O-])CC1 | -1.31% | 
40 | Cc1nnc(C(=O)NC(C)(C)c2nc(C(=O)NCc3ccc(F)cc3)c(O)c(=O)n2C)o1 | -28.7% | 

Row | SMILES | activity change, negative = growth inhibition | Potency
41 | N#CCC(=O)NC1CCC(CC2CCC(NC(=O)CC#N)CC2)CC1 (centres undefined) | 4.54% | 
42 | COc1ccc(CN2CC(C(=O)NCCc3ccc(Cl)cc3)CC2=O)cc1 (centres undefined) | 6.36% | 
43 | Cc1cc(C(=O)Nc2c(C)n(C)n(-c3ccccc3)c2=O)cs1 | -6.58% | 
44 | Cc1cc(C)n(CC(=O)Nc2ccc([N+](=O)[O-])cc2)n1 | -1.22% | 
45 | CC(CC(=O)N1CCN(S(=O)(=O)c2ccccc2)CC1)n1cncn1 (centres undefined) | -11.7% | 
46 | Cc1csc(-c2coc3cc(O[C@@H]4O[C@H](CO)[C@@H](O)[C@@H](O)[C@H]4O)ccc3c2=O)n1 | 1.27% [at 9.04 µM] | 
47 | CCOc1ccc(OCC)c(-c2c(=O)n(OCc3ccc(Cl)cc3)c3ccccc3[n+]2[O-])c1 |  | 8.2 µM (active)
48 | O=C(NC(=S)Nc1ncccn1)c1ccccc1Br | -12.9% | 
49 | CCN1CCN(C(=O)C2CCCN(S(=O)(=O)c3ccc(OC)c(OC)c3)C2)CC1 (centres undefined) | -26.3% | 
50 | COn1c(=O)c(=O)n(OC)c2ccccc21 | -4.75% | 
51 | O=C1C(Cl)=C(Oc2ccccc2)C(=O)c2ccccc21 |  | 0.259 µM (active)
52 | COc1ccc(OCC(=O)N2CCOCC2)cc1 | -5.8% | 
53 | CCCCS(=O)(=O)c1oc(-c2cccs2)nc1S(=O)(=O)c1ccccc1 |  | 1.16 µM (active)
54 | C[C@H](NS(=O)(=O)c1ccc(Cl)cc1)C(=O)OCC(=O)N1CCOCC1 | 23.5% | 
55 | Cc1cc(C)cc(NC(=O)COC(=O)c2cc(C)oc2C)c1 | 4.9% | 
56 | O=C(CNC(c1ccccc1)c1ccccc1)Nc1ccc(F)cc1 | -23.5% | 
57 | Cc1cccc(NC(=O)CCn2c(=O)oc3ccccc32)c1 | 5.57% | 
58 | O=S(=O)(c1ccc(-c2ccno2)s1)N1CCCCC1 | -13% | 
59 | CN1CCN(Cc2nc3cc(NC(=O)COc4ccc([N+](=O)[O-])cc4)ccc3n2C)CC1 | 17.7% | 
